A short description of assay [1]: NCI Yeast Anticancer Drug Screen. Data for the rad50 strain (AID 155).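 Further: 0% = growth of vehicle-only cultures of the same strain.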 Conditions: S. cerevisiae rad50 strain growth inhibition; at 50.0 µM; stronger effect = higher value. A digest of the protocol: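 Compounds were tested on a yeast strain with an engineered DNA damage repair alteration; the reported value is growth inhibition normalised to vehicle treatment.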
Assay [2] in a line: NCI Yeast Anticancer Drug Screen. Data for the mec2-1 strain (AID 157). Conditions: S. cerevisiae mec2-1 strain, at 50.0 µM, stronger effect = higher value. The method in brief:
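Cells of the genetically defined mec2-1 yeast strain are incubated with test compound. Inhibition of growth is calculated against vehicle-treated controls.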

A short description of assay [3]: NCI Yeast Anticancer Drug Screen. Data for the sgs1 mgt1 strain (AID 161).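 Further: 0% = growth of cultures given vehicle only.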 The settings on record: S. cerevisiae sgs1 mgt1 strain, at 50.0 µM, stronger effect = higher value. The method in brief:
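Read-out: growth inhibition vs vehicle controls. Cells: mutant yeast strain deficient in DNA damage repair.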

The nature of assay [4]: NCI Yeast Anticancer Drug Screen. Data for the cln2 rad14 strain (AID 165).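 Further: 0% = growth equal to vehicle treated cultures.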 The settings on record: S. cerevisiae cln2 rad14 strain, at 50.0 µM, stronger effect = higher value. The method in brief:
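The screen exposed genetically defined yeast (cln2 rad14) to test compounds and scored growth inhibition relative to vehicle-treated controls.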

The nature of assay [5]: NCI Yeast Anticancer Drug Screen. Data for the bub3 strain (AID 167). The settings on record: S. cerevisiae bub3 mutant strain, at 50.0 µM, stronger effect = higher value. A digest of the protocol:
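Growth of a checkpoint-deficient yeast mutant is measured after compound exposure. Values represent inhibition relative to vehicle.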

Assay [6] is described as follows: NCI Yeast Anticancer Drug Screen. Data for the mlh1 rad18 strain (AID 175). The settings on record: S. cerevisiae mlh1 rad18 strain growth inhibition; at 50.0 µM; stronger effect = higher value. The method in brief: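 Compound-treated yeast growth, normalised to vehicle controls. Strain bears defined DNA repair mutations.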

About 79,000 compounds went through this panel and 15% of them were active in at least one assay; those are over-represented in the sample as a whole. Values without a mark were called inactive. The source made the active and inactive calls. No stated cut-off is given here; in the data, active means growth inhibition above about 70%; inactive means the rest.

Regarding `CC(=O)Nc1cc(=O)[nH]c2c1CCC2`, the growth inhibition in assay [1] was -4.05%; in assay [2], 5.25%; in assay [3], -1.8%; in assay [4] it was -16.4%; in assay [5] it was -3.6%; in assay [6], -4.7%.

For `Cc1ccn2c(=O)c(CCBr)c(C)nc2c1`, the growth inhibition in assay [1] was 12.8%; in assay [2], -4.65%; in assay [3], 5.25%; in assay [4], 13.8%; in assay [5], 6.05%; in assay [6] it was 2.25%.

For `CC(C)CCOC(=O)C(O)C(O)C(=O)OCCC(C)C` (stereo not given), the growth inhibition in assay [1] was 14.2%; in assay [2], 12.5%; in assay [3] it was -3.05%; in assay [4], -39%; in assay [5] it was -0.85%; in assay [6] it was 13.2%.

Take `CC(C)CCC(C)(C)O`: the growth inhibition was 45.9% in assay [1]; 1.8% in assay [2]; 16.1% in assay [3]; -20.7% in assay [4]; 9.95% in assay [5]; 34.2% in assay [6].

As to `CCCCCCCCCCCCCCCCCCCCCCC`, the growth inhibition in assay [1] was -30.4%; in assay [2], -15.1%; in assay [3], -21.9%; in assay [4] it was 4.8%; in assay [5], -17.2%; in assay [6], -18.4%.

Take `O=C(NN1C(=O)C(Cl)C1c1cccc(Cl)c1)c1ccccc1O` (stereo not given): the growth inhibition in assay [1] was -58.4%; in assay [2], -29.2%; in assay [3], -8.35%; in assay [4], -26.6%; in assay [5] it was -40.2%; in assay [6] it was -17.1%.

Consider `CC1(C)CCC[C@@]2(C)C1C[C@H](O)[C@@]1(C)O[C@@](C)([C@H](O)CO)CCC21` (stereo not given in full), for which the growth inhibition is 28.6% in assay [1]; 33% in assay [2]; 56% in assay [3]; 69.1% in assay [4]; 29.2% in assay [5]; 70.9% (active) in assay [6].

For `O=C1CCNC(=O)N1`, the growth inhibition in assay [1] is 33.7%; in assay [2] it was -7.35%; in assay [3] it was 4.75%; in assay [4], 21.1%; in assay [5] it was -10.2%; in assay [6] it was 23.4%.

With `O=C(Nc1ccccn1)c1ccccc1`, the growth inhibition in assay [1] was 35%; in assay [2], 19.6%; in assay [3] it was 15.6%; in assay [4] it was 11.6%; in assay [5], 26.4%; in assay [6], 31.8%.

`COC(=O)CCOc1ccc(C)cc1`: the growth inhibition in assay [1] was 28.2%; in assay [2] it was 12.9%; in assay [3] it was 6.6%; in assay [4], 10.3%; in assay [5], -5.85%; in assay [6] it was -21.9%.

Consider `Cc1ccc(C)c(NC(=O)Oc2ccc(Br)cc2Br)c1`, for which the growth inhibition was 11.4% in assay [1]; 5.9% in assay [2]; 3.4% in assay [3]; -28.1% in assay [4]; -1% in assay [5]; 18.1% in assay [6].

In the case of `COc1ccc(OC)c(NC(=O)CCC/C(CC(=O)c2ccc(O)c(OC)c2)=N\Nc2ccc([N+](=O)[O-])cc2)c1`, the growth inhibition in assay [1] was -25.8%; in assay [2] it was -0.7%; in assay [3], -38.5%; in assay [4], 23.1%; in assay [5] it was -6%; in assay [6], -25.6%.

With `CCN(CC)C(=O)COc1ccc(Cl)cc1`, the growth inhibition was 2.05% in assay [1]; -7.75% in assay [2]; -5.55% in assay [3]; -41.7% in assay [4]; -26.6% in assay [5]; -20.7% in assay [6].

Take `CCc1c(C)nc2[nH]ncn2c1=O`: the growth inhibition in assay [1] was 10.8%; in assay [2], -2.1%; in assay [3], 11.1%; in assay [4] it was -2.25%; in assay [5], 7.25%; in assay [6], 6.7%.

Consider `O=C1CN(/N=C/c2ccc(-c3ccc(F)cc3)o2)C(=O)N1`, for which the growth inhibition was 10.4% in assay [1]; -0.15% in assay [2]; -20.9% in assay [3]; -26.6% in assay [4]; 5.05% in assay [5]; -3.45% in assay [6].

Regarding `O=C1c2cc3c(cc2C(=O)c2[nH]ncc21)OCO3`, the growth inhibition in assay [1] is 60.5%; in assay [2], 30.4%; in assay [3], 16.7%; in assay [4] it was -20.2%; in assay [5], 19.1%; in assay [6], 17.2%.

For `Cc1ccc(S(=O)(=O)N2CCSCCSCCSCCSCC2)cc1`, the growth inhibition in assay [1] was -1.3%; in assay [2] it was -0.1%; in assay [3], 7.1%; in assay [4], 10.6%; in assay [5], -8.9%; in assay [6] it was -39.1%.

`CC(=O)OCC1OC(Oc2cccc(C=C(C(C)=O)C(C)=O)c2)C(OC(C)=O)C(OC(C)=O)C1OC(C)=O` (stereo not given): the growth inhibition is 9.25% in assay [1]; 3.25% in assay [2]; 6.65% in assay [3]; 5.3% in assay [4]; 0.65% in assay [5]; 30.7% in assay [6].

Regarding `Cc1ccsc1/C=N/Nc1ncccn1`, the growth inhibition in assay [1] is 16.1%; in assay [2] it was 10.7%; in assay [3], 23.4%; in assay [4] it was 3.7%; in assay [5], 13.9%; in assay [6], 24.1%.

Regarding `CN(C)C1C(=O)c2ccccc2C1=O`, the growth inhibition was -34.6% in assay [1]; -27.6% in assay [2]; -29.5% in assay [3]; -5.1% in assay [4]; 0.05% in assay [5]; -14.8% in assay [6].

For `NC(=O)NNc1ccccc1`, the growth inhibition in assay [1] was 3.6%; in assay [2], 6.2%; in assay [3], -1.85%; in assay [4], -16.4%; in assay [5], -7.2%; in assay [6], -29.2%.

For `CCSc1n[nH]c(=S)c2nc[nH]c12`, the growth inhibition was 12.7% in assay [1]; 2.6% in assay [2]; 3.7% in assay [3]; 6.3% in assay [4]; 8.55% in assay [5]; -6.25% in assay [6].

Turning to `Cc1ccccc1N=C(N)Nc1ccccc1`, the growth inhibition in assay [1] was 5.5%; in assay [2], -4.85%; in assay [3], -3.9%; in assay [4], -43.3%; in assay [5], -10.6%; in assay [6], -6.7%.

For the compound `N#C/C(=C/n1c(=S)[nH]c2ccc([N+](=O)[O-])cc21)C(N)=O`, the growth inhibition is -53.3% in assay [1]; -41% in assay [2]; -50.4% in assay [3]; 2.15% in assay [4]; -24% in assay [5]; -70.9% in assay [6].

Take `CC(=O)OCC1OC(OC(C)=O)C(NC(=O)C(C)NC(=O)OCc2ccccc2)C(OC(C)=O)C1OC(C)=O` (stereo not given): the growth inhibition is 37.1% in assay [1]; 6.9% in assay [2]; 16.2% in assay [3]; 11.6% in assay [4]; -1.05% in assay [5]; 14.6% in assay [6].

With `O=C(O)CCC(=O)Nc1ccc(F)cc1`, the growth inhibition is 9.9% in assay [1]; 26.6% in assay [2]; 4.7% in assay [3]; -86.3% in assay [4]; 7.3% in assay [5]; 1% in assay [6].

As for `c1ccc2c3c(ccc2c1)CCCC3`, the growth inhibition in assay [1] is 7.5%; in assay [2], -2.15%; in assay [3], 2.9%; in assay [4], -8%; in assay [5] it was 15.9%; in assay [6] it was 0.7%.

With `CC(C)(C)c1cc(C#N)cc(Br)c1O`, the growth inhibition in assay [1] was 98.6% (active); in assay [2], 98.7% (active); in assay [3], 99.3% (active); in assay [4], 97.2% (active); in assay [5] it was 97.7% (active); in assay [6], 98.7% (active).

As for `NC(CSSCC(N)=NCC12CC3CC(CC(C3)C1)C2)=NCC12CC3CC(CC(C3)C1)C2`, the growth inhibition in assay [1] was 99.4% (active); in assay [2], 99.5% (active); in assay [3] it was 99.5% (active); in assay [4] it was 97.4% (active); in assay [5], 98.8% (active); in assay [6], 99.2% (active).

`O=C(Cc1ccccc1)NN1C(=O)/C(=C\c2ccccc2)SC1=Nc1ccccc1`: the growth inhibition was 12% in assay [1]; -1.35% in assay [2]; 19.3% in assay [3]; 35.5% in assay [4]; 9.15% in assay [5]; 10.8% in assay [6].

Take `Cc1nc2[nH]ncn2c(=O)c1CCCl`: the growth inhibition was 20.9% in assay [1]; -31.9% in assay [2]; -11.9% in assay [3]; -7.55% in assay [4]; 8.1% in assay [5]; 9.4% in assay [6].

Turning to `O=C(/C=C/c1ccc2c(c1)OCO2)CC(=O)/C=C/c1ccc2c(c1)OCO2`, the growth inhibition is 3.5% in assay [1]; 19.6% in assay [2]; 11.3% in assay [3]; 7.15% in assay [4]; -4.3% in assay [5]; -15.6% in assay [6].

`CCN1C(=O)CCN(S(=O)(=O)c2ccc(-n3nc(C)cc3C)cc2)C1=S`: the growth inhibition was -5.55% in assay [1]; -8.45% in assay [2]; -9.15% in assay [3]; -46.4% in assay [4]; 1.7% in assay [5]; -2.3% in assay [6].

Take `Cc1ccccc1-n1c(C)nc2cc(NCC(=O)c3ccccc3)ccc2c1=O`: the growth inhibition is 32.9% in assay [1]; -9.8% in assay [2]; -2.3% in assay [3]; -0.5% in assay [4]; -1.6% in assay [5]; 4% in assay [6].

As to `COc1ccc(CC(NC(=O)OCc2ccccc2)C(=O)NC2C(CO)OC(n3cnc4c(N)ncnc43)C2O)cc1` (stereo not given), the growth inhibition in assay [1] is 25.8%; in assay [2], -6%; in assay [3], 10.2%; in assay [4], 2.15%; in assay [5] it was -0.75%; in assay [6], -1.75%.

In the case of `O=c1[nH]c(=O)n(C2OC(COP(=O)(O)OP(=O)(O)OC3OC(CO)C(O)C(O)C3O)C(O)C2O)cc1F` (stereo not given), the growth inhibition in assay [1] was 1.15%; in assay [2] it was 3.65%; in assay [3], 8.8%; in assay [4], 18.9%; in assay [5], -15.3%; in assay [6], 9.85%.

With `CCNc1ccc(C)cc1`, the growth inhibition is 55.4% in assay [1]; -4.1% in assay [2]; 0.1% in assay [3]; -14% in assay [4]; -5.15% in assay [5]; 33.5% in assay [6].

As for `CCN(CC)c1c(C)c(-c2ccccc2)oc(=O)c1Cl`, the growth inhibition is 0.3% in assay [1]; -1.05% in assay [2]; 3.7% in assay [3]; 11.1% in assay [4]; 6.85% in assay [5]; 6.95% in assay [6].

As to `Cc1ccc(C)c(NC(=O)NCc2ccc(Cl)cc2)c1`, the growth inhibition in assay [1] was -7.65%; in assay [2], -41.2%; in assay [3] it was -11.4%; in assay [4], 13.2%; in assay [5] it was -58.1%; in assay [6], 10.2%.

Regarding `O=C(O)CN1C(=O)c2ccc([N+](=O)[O-])cc2C1=O`, the growth inhibition is -3.65% in assay [1]; -0.2% in assay [2]; 2.3% in assay [3]; -8.2% in assay [4]; -16.5% in assay [5]; 4.25% in assay [6].

(Values after PubChem BioAssay (NCI).)
